Measured values as given in PubChem BioAssay AID738 (SRMLSC, 2007).
In all, about 98,000 compounds went through this assay and about 4,900 (5%) were called active. Shown is part of a subset that was picked to be rich in actives. A number with no mark means an inactive call. Cut-off read from the data, not from the text of the source: active = inhibition above about 30%; inactive = the rest.

Experiment: yeast control strain growth suppression – counter-screen for post-Golgi transport modulator project, primary screen (AID 738)
Settings: efflux-deficient yeast background strain, growth absorbance A615, 16 h; at 10 µM; hits give high values

SMILES	inhibition
Cc1ccccc1NC(=O)c1ccccc1NS(=O)(=O)c1cccc2cccnc12	8.21%
COC(=O)Nc1c(C)n(C)n(-c2ccccc2)c1=O	6.08%
O=[N+]([O-])c1cccc(-c2nnc3c4ccccc4c4ccccc4n23)c1	6.93%
O=C(CCc1ccc(S(=O)(=O)NC2CCCCC2)cc1)NCc1ccccc1	1.21%
NC(=O)C1(N2CCCCC2)CCN(C2CC(=O)N(Cc3ccc(N4CCCC4=O)cc3)C2=O)CC1 (stereo not drawn)	10.8%
COc1ccccc1N1CCN(C(=O)c2cc3c(-c4ccc(Cl)cc4)nn(C)c3s2)CC1	16.3%
S=c1[nH]nc(-c2ccco2)n1/N=C/c1ccc(Br)s1	32.1% (active)
O=S(=O)(c1cnccc1N1CCN(/N=C/c2ccc(Br)cc2)CC1)N1CCCCC1	-4.38%
Cc1nc2ccccc2c2oc(C(=O)NCC3CCCO3)cc12 (stereo not drawn)	5.49%
COc1cc2c(cc1OC)C(C(=O)NCc1ccco1)C1c3ccccc3CCN1C2=O (stereo not drawn)	4.7%
O=C(COc1ccc2c(C(F)(F)F)cc(=O)oc2c1)Nc1ccc2c(c1)OCCO2	3.57%
CSc1ccccc1C(=O)Nc1cccc(C(C)=O)c1	-2.07%
N/C(=N\OC(=O)CCc1ccccc1)c1ccc(Cl)cc1	16.6%
COc1cccc(CNc2nc3nc4c(c(=O)n3[nH]2)CCC4)c1	3.19%
CCOC(=O)c1ccc(N2C(=O)CC(N3CC(C)OC(C)C3)C2=O)cc1 (stereo not drawn)	7.03%
Clc1ccc(C2CC(c3cccs3)n3ncnc3N2)cc1Cl (stereo not drawn)	43% (active)
O=C(CC(O)(C(F)(F)F)C(F)(F)F)Nc1ccc(Cl)c(Cl)c1	96.9% (active)
COc1cccc(/C=N/NC(=O)c2cccc([N+](=O)[O-])c2)c1OS(=O)(=O)c1ccc(C)cc1	6.93%
Cc1ccc(S(=O)(=O)N(C)CC(=O)N2CCc3ccccc32)cc1	2.58%
O=C(NC1CCN(C(=S)NCc2ccco2)CC1)c1ccc(F)cc1	7.63%
Cc1ccc(/C=N\n2c(-c3ccccc3)n[nH]c2=S)s1	6.75%

SMILES	inhibition
CCOC(=O)c1nc(N)sc1C(=O)OCC	-8.73%
O=C(Nc1ccccc1)OCc1cn(-c2ccc(Cl)cc2)nn1	17.4%
Cc1ccsc1-c1nc(CSCC(=O)NCCN2CCCC2)c(C)o1	34.5% (active)
CC(=O)N1CCN(C(=O)Nc2cccc(C(F)(F)F)c2)CC1	-1.91%
CCOC(=O)C1(S(=O)(=O)c2ccc(Cl)cc2)CCN(Cc2ccccc2)CC1	4.55%
O=C(Nc1ccc2c(c1)OCCO2)c1ccncc1	31.6% (active)
C=CC[n+]1c(-c2ccc(C)cc2)csc1NNC(=O)Nc1ccccc1	40.7% (active)
Cc1nn(C)c(Oc2ccc(Cl)cc2)c1C=O	2.69%
COC(=O)Cc1nc2ccccc2[nH]1	0.73%
O=C(CNCCO)NC12CC3CC(CC(C3)C1)C2	33.3% (active)
O=C(Oc1ccccc1)Oc1ccc2c(c1)oc(=O)c1ccccc12	41% (active)
CCOc1ccc(NC(=O)N(CCC(C)C)C(C)c2ccco2)cc1 (stereo not drawn)	14.1%
Cc1nn(C)cc1C(=O)NNC(=S)Nc1ccc(Cl)cc1	2.4%
CCOC(=O)C(C(=O)OCC)C(C#N)c1ccccc1 (stereo not drawn)	30.5% (active)
CC(C)NC(=O)c1ccccc1S(=O)c1ccccc1C#N (stereo not drawn)	-5.45%
COC(=O)Cc1cc(=O)n(-c2nc3ccccc3s2)[nH]1	11.8%
CSc1ccc(C#N)cc1NC(=O)c1ccc(Cl)cc1	-4.75%
O=C(CCOc1ccccc1)NCc1ccccc1	39.4% (active)
CCOc1cc(C(=O)Nc2ncccn2)cc(OCC)c1OCC	-2.73%
Cc1cc(-c2ccccc2)n2nc(C)c(-c3ccccc3)c2n1	0.91%
c1ccc(CSc2nnc(-c3ccco3)n2Cc2ccccc2)cc1	38.6% (active)

SMILES	inhibition
CC1(C)Cc2ccccc2-c2nc(CN3CCOCC3)[nH]c(=O)c21	15.4%
Cc1nc2cc(NC(=O)NCc3ccccc3)ccc2o1	12.9%
Cc1ccc(C(=O)NC2CCN(C(=O)N3CCOCC3)CC2)cc1	7.51%
CCS(=O)(=O)n1nc(-c2ccc(OC)cc2)nc1SC	9.73%
CC1(C)CC(=O)C(C=NCCN2CCN(C(=S)Nc3cccc(Cl)c3)CC2)=C(O)C1	1.4%
O=C(c1cccc2ccccc12)N1CCN(c2ccccc2F)CC1	13.7%
O=c1c2ccccc2c(-c2ccc(Br)cc2)nn1Cc1ccccc1	12%
CC1=C(C)CC(C(=O)NNC(=O)c2ccccc2O)C(C(=O)O)C1 (stereo not drawn)	-0.3%
Cc1cc(C)c(S(=O)(=O)NCC2CCC(C(=O)NCc3ccc4c(c3)OCO4)CC2)c(C)c1 (stereo not drawn)	15.2%
COc1ccccc1N1CC(C(=O)Nc2ccc(S(=O)(=O)N3CCOCC3)cc2)CC1=O (stereo not drawn)	5.2%
C/C(=N/NC(=O)c1ccc(NC(=O)c2ccc(F)cc2)cc1)c1ccccc1	4.86%
Cc1c(Br)cc(C(=O)N2CCCCCC2)c(C)c1C	38.8% (active)
O=C(/C=C/c1cc2c(cc1Br)OCO2)NCc1ccc(Cl)cc1	9.36%
CN(C(=O)CSc1nc(C2CC2)nc2ccccc12)c1nc(-c2ccccc2)cs1	3.27%
CN(C(=O)CSc1nnnn1-c1ccccc1)C1CCCCC1	38% (active)
CCCSc1nsc(N)n1	3.53%
C=C(C)Cn1c(N2CCCC2)nc2c1c(=O)[nH]c(=O)n2C	6.94%
CCCn1c(C(O)c2cc(OC)ccc2OC)nc2ccccc21 (stereo not drawn)	17.6%
CCOC(=O)C1=C(C)Nc2sc(C(=O)c3ccc(Br)cc3)c(N)c2C1c1ccc(C(=O)OC)cc1 (stereo not drawn)	9.7%
Cc1cc(C(=O)Nc2c(C)nn(Cc3ccccc3)c2C)on1	8.88%
COc1ccc2[nH]c3ccc(OC)cc3c2c1	8.06%
